Compound activity as filed in PubChem.
Cruzain noTriton = cruzain (T. cruzi) inhibition without detergent. purified cruzain, Z-FR-AMC fluorescence, no detergent. actives 2.3% (n = 200,000). P25779. AID 1476. Potency, µM, without a hit: max response, negative = inhibition, usual class: inhibitors;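 also: plate controls were enzyme without inhibitor for no effect and buffer without enzyme for full effect; nearly all actives have a fitted effect of over 40% in size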
Target sequence (P25779 123-467 limits assumed): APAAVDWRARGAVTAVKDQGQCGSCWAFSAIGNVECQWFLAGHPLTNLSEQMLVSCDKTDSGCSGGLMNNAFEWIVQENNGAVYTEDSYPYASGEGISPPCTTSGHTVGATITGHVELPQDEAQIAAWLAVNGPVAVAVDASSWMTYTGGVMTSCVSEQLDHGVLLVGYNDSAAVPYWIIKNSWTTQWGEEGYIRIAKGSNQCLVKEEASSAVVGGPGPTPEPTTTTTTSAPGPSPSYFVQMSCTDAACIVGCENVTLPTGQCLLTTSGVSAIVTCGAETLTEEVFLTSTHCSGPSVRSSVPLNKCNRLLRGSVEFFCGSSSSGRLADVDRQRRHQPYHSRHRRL
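Detergent-free condition (0.00005% Triton X-100) in acetate buffer pH 5.5 with DTT. 1.5 nM enzyme and compound were pre-mixed 15 min, then 2 uM Z-FR-AMC substrate added; reaction progress from fluorescence change between first and third reads (60 s).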
Cruzain inh Det = blocks cruzain activity in presence of Triton detergent. P25779. Potency, µM, without a hit: max response, negative = inhibition, hits mostly inhibitors. actives 0.43% (n = 200,000). purified cruzain, Z-FR-AMC fluorescence, 0.01% Triton;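 also: plate controls were neutral wells for no effect and buffer without enzyme for full effect; nearly all actives have a fitted effect of over 40% in size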
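Sodium acetate buffer (100 mM, pH 5.5) containing 5 mM DTT and 0.01% Triton X-100 hosted 1.5 nM cruzain and test compound for 15 min at room temperature. Cleavage of 2 uM Z-FR-AMC was then tracked by fluorescence.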
* hit, by the source's call; ? = inconclusive; ! = not confirmed by another sample. Sampled rows, rich in hits. Any-hit rate of the full collection: about 2.6%. Calls follow the shape of the dose curve; as a rule, active = well fitted curve in the direction sought with a large enough effect; inconclusive = small, poorly fitted or top-dose-only effect, or another doubt; inactive = no such curve, though single readings can be large; an effect the other way counts as inactive or inconclusive. Potency is read from the fitted curve at half-maximal effect.

SMILES	Cruzain noTriton	Cruzain inh Det
CC(NC(=O)c1ccc(F)cc1)c1nc2ccccc2[nH]1 (configuration not stated)	-11.8%	-26.1%
O=C(COC(=O)c1cccc([N+](=O)[O-])c1)c1ccc(OCc2ccccc2)cc1	25.1µM*	-2.7%
COC(=O)c1c(NC(=O)CSc2ncnc3c2cnn3-c2ccccc2Cl)sc2c1CCCC2	3.16µM*	-6.3%
Cc1ccc(S(=O)(=O)n2ccc(-c3ccc(OCc4c(F)cccc4Cl)cc3)n2)cc1	31.6µM*	1.9%
CCc1ccc(-n2nc(C)c3c(C)cc(=O)n(CC(=O)Nc4ccccc4C(=O)OC)c32)cc1	-3.3%	0.1%
COc1ccccc1NS(=O)(=O)c1cccc(C(=O)N/N=C/c2ccc(N3CCOCC3)cc2)c1	?	-6.7%
Cc1ccccc1NC(=O)/C(=C/c1ccccc1)c1ccccc1	-5.2%	-1.5%
COc1ccc2nc(-c3cccc(N)c3)[nH]c2c1	-20.1%	-14.6%
Cc1cccc(N=Nc2ccc(O)c3ncccc23)c1	20µM*	1.9%
Cc1ccc(N(C(=O)Cn2nnc(-c3ccc(C)o3)n2)C(C(=O)NC2CCCC2)c2ccco2)cc1 (configuration not stated)	25.1µM*	6.3%
N#C/C(=C\c1ccc(-c2ccccc2[N+](=O)[O-])o1)C(=O)Nc1nc(-c2cccs2)cs1	6.31µM*	-6.4%
COc1cc(-c2[o+]c3cc(O)cc(O)c3cc2O)cc(O)c1O	-6.7%	-1.3%
COc1cccc(C(=O)NCC(=O)N/N=C/c2ccc(OC(=O)c3cccs3)c(OC)c2)c1	8.5%	-4.0%
COc1ccc(S(=O)(=O)c2c(Nc3ccc(C)cc3)sc(C(=O)c3ccc4c(c3)OCO4)c2N)cc1	3.16µM*	-1.8%
Cc1ccc(S(=O)(=O)NC(CC(N)=O)C(=O)O)cc1 (configuration not stated)	1.3%	4.2%
O=C(CSc1nc2ccccc2c(=O)n1-c1ccccc1)NCc1ccc2c(c1)OCO2	-0.6%	0.7%
CCOc1ccc(N2CC(=O)N(c3ccc(OCC)cc3)CC2=O)cc1	-9.3%	1.0%
CCCCN=C1NN=C(c2cc3ccccc3o2)CS1	7.94µM*	-9.4%
CCc1cccc(NC(=O)CSc2nc3c(c(=O)[nH]2)CCCC3)c1	25.1µM*	-1.4%
CCOc1ccc(S(=O)(=O)N(C)c2ccc(OCC(=O)Nc3nc(-c4cc(OC)ccc4OC)cs3)cc2)cc1	7.94µM*	-2.4%
COc1ncc2nc(-c3cn(C)c4ccccc34)c(=O)n(C[C@H]3CCCO3)c2n1	1.2%	2.1%
O=C(O)CNc1ccc(C(=O)O)cc1	7.7%	3.0%
COc1ccc(-c2cc3ccccc3oc2=O)cc1NC(=S)NC(=O)c1ccc2c(c1)OCCO2	12.6µM*	-2.5%
O=C(COC(=O)CCc1nc2ccccc2s1)Nc1ncc(Cl)cc1Cl	-7.9%	-5.6%
COc1ccc(S(=O)(=O)N2CCC(n3c(C)nc4cccnc43)CC2)cc1Cl	?	-1.8%
SMILES	Cruzain noTriton	Cruzain inh Det
C=Cc1ccc(Cn2c(C(=O)O)c(CNCc3ccccc3)c3ccc(OC)cc32)cc1	-14.7%	-12.4%
O=C(C1COc2ccccc2O1)N1CCn2c(nc3ccccc32)C1 (configuration not stated)	12.6µM*	-29.6%
O=C(CSc1oc(-c2ccco2)nc1S(=O)(=O)c1ccc(Br)cc1)c1ccc(Cl)cc1	20µM*	-5.3%
CC1=CC(C)(C)Nc2ccccc21	15.8µM*!	0.1%
COc1ccccc1NC(=O)c1ccc(CN(c2cc(Cl)ccc2C)S(=O)(=O)c2ccccc2)cc1	12.6µM*	-0.3%
CN1CCN(c2ncc3ncc(=O)n(C[C@H]4CCCO4)c3n2)CC1	20µM*	?
CSc1nnc2c3cc(F)ccc3n(Cc3ccccc3)c2n1	-15.7%	-28.7%
CCOC(=O)c1noc2nc(C)n(CC(=O)Nc3ccc(Br)cc3C)c(=O)c12	6.1%	-1.9%
O=C(O)c1cccc(NC(=O)c2cccc(S(=O)(=O)N3CCCCC3)c2)c1	2.3%	-3.0%
COc1cc2oc(=O)cc(-c3ccc(-c4ccc(C)cc4)cc3)c2c(OC)c1OC	3.4%	3.1%
CCOC(=O)C1CCN(c2ncnc3c2oc2ccccc23)CC1	0.0%	-20.6%
COc1ccccc1-c1nc(N(C)C)c2ccccc2n1	-3.8%	-0.4%
CS(=O)(=O)N1CCC[C@@]2(CCN(Cc3ccccc3)C2)C1	-7.1%	2.4%
CCCOc1ccc(/C=C/C(=O)Nc2ccc([N+](=O)[O-])cc2C)cc1OC	5.9%	7.6%
COc1ccccc1N=c1scc(-c2ccc(S(=O)(=O)N3CCCC3)cc2)n1C	20.2%	-1.8%
CCOC(=O)c1c(NC(C)=O)sc2c(O)cccc12	3.0%	-4.3%
COC(=O)c1cccc(C23CC4(C2)[C@H](CN(Cc2ccc(-c5ccccc5)cc2)[C@@H]4c2ccccc2)C3c2ccccc2)c1 (some centres not stated)	12.6µM*	2.8%
Cc1cccc(CC(=O)Nc2ccc3nc(N4CCC(C)CC4)cc(C)c3c2)c1	?	-16.9%
Cc1ccc(Nc2sc(C(=O)c3ccccc3)c(N)c2C(=O)Nc2ccc(Cl)cc2)cc1	?	-2.6%
C=C(Cl)Cl	-0.9%	8.3%
C#CCn1cc(/C=N/Nc2nc3ccccc3[nH]2)c2ccccc21	31.6µM*	-21.8%
CCOC(=O)c1c(NC(=O)c2ccccc2)sc2c(O)c(CN(CC)CC)ccc12	15.8µM*	-1.1%
O=C(O)c1cc(-c2ccncc2)nc2ccccc12	2.3%	-2.5%
COc1ccc(NC(=O)C(NS(=O)(=O)c2cccc3nsnc23)c2ccccc2)cc1 (configuration not stated)	-15.7%	-4.8%
CC(=O)NCC(=O)OCC(=O)c1ccccc1	-4.1%	7.4%
SMILES	Cruzain noTriton	Cruzain inh Det
O=C(NCc1ccncc1)Nc1cccc(Cl)c1	-2.0%	1.1%
CC(C)C1=Nc2cccc3cccc(c23)N1	-10.3%	0.6%
COCCNC(=O)Nc1ccc2nc(-c3cccs3)c(-c3cccs3)nc2c1	?	-9.7%
COc1ccc(N=C2C(=Nc3ccc(OC)cc3)N(c3ccc(OC)cc3)C(=S)N2C(=O)c2ccc(OC)cc2)cc1	5.01µM*	-4.7%
CCS(=O)(=O)N1Cc2ccccc2CC1C(=O)Nc1nnc(SCc2ccc(C#N)cc2)s1 (configuration not stated)	25.1µM*	-5.6%
CCCOc1ccc(C2=NC(c3ccc(F)cc3)=Nc3ccc(OC)cc3N2)cc1	10µM*	-3.9%
CC(C)n1cc(/C=C2\NC(=O)N(c3cccc(Cl)c3)C2=O)c2ccccc21	25.1µM*	-0.5%
Oc1c(CN2CCc3ccccc3C2)cc(Cl)c2cccnc12	-4.8%	0.4%
COc1cc(NC(=O)CSc2nc3ccccc3cc2Cc2ccccc2)cc(OC)c1	31.6µM*	0.1%
CCN(CC)c1ccc(NC(=O)Cn2c3ncccc3c(=O)n2-c2ccccc2)c(C)c1	-2.8%	1.4%
CC(C)OC(=O)c1c(NC(=O)C2c3ccccc3Oc3ccccc32)sc2c1CCCC2	6.31µM*	-6.6%
CCSc1nnc(NC(=O)c2cc(C)on2)s1	-11.1%	-0.7%
Cc1ccc(Cl)cc1N1CCN(c2nc3ccc(C(=O)c4ccccc4)cc3n3cnnc23)CC1	-16.7%	-2.8%
Cc1ccc(Cn2c(C)c(CNCc3ccc(OC(C)C)cc3)c(C(=O)O)c2C)cc1	-3.0%	4.1%
